Measurements: PubChem BioAssay AID434955 (Southern Research Specialized Biocontainment Screening …, 2010)
Screen size: about 330,000 compounds; about 880 (0.27%) were called active. Not shown: some 1% with an inconclusive outcome. How the calls were made is not given here. Not all results are given here.

Assay: beta-lactam sensitization of Mtb H37Rv, H37Rv (AID 434955);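 further: growth measured after seven days incubation then overnight dye step; 0% = bacteria only wells and 100% = bacteria with antibiotic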
Details: M. tuberculosis H37Rv growth with meropenem, percent inhibition, at 25 µM
[1] = measured here: primary screen without meropenem

Row | SMILES | inhibition (stronger effect = higher value) | inhibition [1] [%]
1 | CSc1ccc(CN2C(=O)NC3(CCCCCC3)C2=O)cc1 | 19.2% (inactive) | 5.94
2 | CCN(CC)CCNCC(=O)Nc1ccc(Oc2ccccc2)cc1 | -3.27% (inactive) | 3.64
3 | COc1ccc(N2CCN(C(=O)CCNC(=O)c3ccc(Br)cc3)CC2)cc1 | -10.2% (inactive) | -3.75
4 | O=C(NCc1ccccc1)C(c1ccco1)N(C(=O)c1csnn1)c1ccccc1F (stereo not given) | -3.66% (inactive) | -4.47
5 | COc1ccccc1CN1CC(C(=O)NCCc2cn[nH]c2)CCC1=O (stereo not given) | -1.38% (inactive) | 3.44
6 | CC1=NCCN1S(=O)(=O)c1ccc(Br)c(C)c1 | 5.04% (inactive) | 10.8
7 | Cn1c(SCC(=O)N2CCOCC2)nnc1-c1ccc(NC(=O)c2ccccc2F)cc1 | -1.25% (inactive) | -0.23
8 | Cc1ccc(S(=O)(=O)N(C)CC(=O)OCC(=O)N2CC(=O)Nc3ccccc32)cc1 | -3.86% (inactive) | -0.77
9 | Cc1csc(Nc2ccc(Cl)cc2)[n+]1-c1ccc(Cl)cc1 | 5.09% (inactive) | -4.07
10 | C=CCC(NCc1ccco1)c1ccc(OC)cc1 (stereo not given) | -0.53% (inactive) | -3.95
11 | CCCc1ccc(-c2c(C)sc(NC(=O)c3ccnn3C)c2C#N)cc1 | 15.9% (inactive) | -4.16
12 | N#Cc1ccc(OCCN2C(=O)NC3(CCSC3)C2=O)cc1 (stereo not given) | -7.2% (inactive) | -8.16
13 | CN(C)CCn1c2c(c(SCC(=O)Nc3ccccc3C(F)(F)F)nc1=O)CCCC2 | -6.06% (inactive) | -5.4
14 | O=C(NCCc1ccccc1)C1CCC(Cn2c(=O)c3ccccc3n(Cc3cccnc3)c2=O)CC1 (stereo not given) | 19.4% (inactive) | 2.41
15 | O=S(=O)(NCC1CC1)c1ccc(F)c(Cl)c1 | -3.45% (inactive) | 1.07
16 | O=C(Nc1ccccc1Cl)/C(Cl)=C(\Cl)S(=O)c1ccccc1 (stereo not given) | 100% (inactive) | 100
17 | O=C(Oc1c(-c2ccco2)oc2ccccc2c1=O)c1cccnc1 | 92.5% (inactive) | 91.2
18 | Cc1ccc(OCC(=O)Oc2ccccc2[N+](=O)[O-])cc1 | -3.48% (inactive) | -11.4
19 | O=C1NC2(CCCCC2)N=C1c1ccccc1 | -10.1% (inactive) | -2.99
20 | Cc1cc(NC(=O)c2ccccc2C)no1 | -1.93% (inactive) | 3.81

Row | SMILES | inhibition (stronger effect = higher value) | inhibition [1] [%]
21 | Cc1n[nH]c(=O)c2c(NC(=O)CSc3cc(Cl)ccc3Cl)oc(C)c12 | -5.41% (inactive) | -1.99
22 | CC(C)C(=O)Nc1nnc(SCC(=O)N2C(C)CCCC2C)s1 (stereo not given) | 0.21% (inactive) | 10.7
23 | Cc1ccc2c(c1)-c1c(ssc1=S)C(C)(C)N2C(=O)CN1C(=O)c2ccccc2C1=O | -4.41% (inactive) | -1.91
24 | CC1Sc2ccc(C(=O)NCc3ccccc3Cl)cc2NC1=O (stereo not given) | 6.05% (inactive) | 2.96
25 | COc1cc(C2C(C(=O)OCCC#N)=C(C)NC3=C2S(=O)(=O)c2ccccc23)cc(OC)c1OC (stereo not given) | 4.16% (inactive) | 1.07
26 | COc1ccc(-c2cc(=O)oc3cc(OC(C)C(=O)Nc4ccc(CN5CCOCC5)cc4)ccc23)cc1 (stereo not given) | 98.4% (inactive) | 96.8
27 | CC(Sc1nnc2c(n1)C1CCC2(C)C1(C)C)C(=O)Nc1ccccc1 (stereo not given) | -4.99% (inactive) | -6.12
28 | Nn1c(SCC(=O)Nc2ccc3c(c2)CCC3)nnc1C1CC1 | -4.28% (inactive) | -7.87
29 | C/C=C(\C)C(=O)NCCN1C2=NC[C@H](Cc3ccc(O)cc3)N2C[C@@H]1Cc1ccc(OC)cc1 | -14.9% (inactive) | -6
30 | CSCCC(Nc1ccc(S(=O)(=O)N2CCOCC2)cc1[N+](=O)[O-])C(=O)OCC(=O)N(C(C)C)C(C)C (stereo not given) | 3.64% (inactive) | 2.01
31 | CCCCC(C(=O)NC(C)(C)C)N(Cc1ccccc1)C(=O)c1snc(C(N)=O)c1N (stereo not given) | -2.34% (inactive) | 4.81
32 | Fc1ccc2c(c1)C(c1cccnc1)=NNC(c1cccs1)=N2 | 31% (inactive) | 4.96
33 | Cc1ccc(-c2csc(NC(=O)C3=COCCO3)n2)cc1C | 92.7% (inactive) | 99.3
34 | CN(CC(=O)Nc1ccc(S(=O)(=O)N2CCCC2)cc1)Cc1ccc(Cl)c(Cl)c1 | 1.99% (inactive) | 0.57
35 | C=C(C)c1cccc(C(C)(C)NC(=O)N2CCN(c3ncccn3)CC2)c1 | -9.15% (inactive) | -8.65
36 | O=C1C=C(c2ccnc3cc(Cl)ccc23)C[C@@H](c2ccc3c(c2)OCO3)C1 | 52.4% (inactive) | 50.9
37 | CCc1ccc(/C=N/NC(=O)c2ccc(OC3CCCC3)cc2)s1 | 2.88% (inactive) | 3.87
38 | Cc1ccc(-n2cc(CN(C)Cc3nccn3C)c(-c3cccc(C)c3)n2)cc1 | 98.9% (inactive) | 99.4
39 | O=C(NC(=S)N1CCN(Cc2ccccc2)CC1)c1ccccc1 | 36.8% (inactive) | -3.71
40 | CC(OC(=O)CN1C(=O)C2CCCCC2C1=O)C(=O)Nc1ncc(Cl)cc1Cl (stereo not given) | -4.66% (inactive) | 4.44
